Assay [1] in a line: NCI Yeast Anticancer Drug Screen. Data for the rad50 strain (AID 155).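 Also: 0% = growth of vehicle-only cultures of the same strain.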 To be noted: S. cerevisiae rad50 strain growth inhibition; at 50.0 µM; hits give high values. The procedure, abridged:
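Vehicle-treated cultures provide the reference for the growth inhibition reported for compound-exposed, repair-deficient yeast.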

The nature of assay [2]: NCI Yeast Anticancer Drug Screen. Data for the mec2-1 strain (AID 157). The note with it: S. cerevisiae mec2-1 strain, at 50.0 µM, hits give high values. In a few lines: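 mec2-1 yeast strain, carrying an alteration in DNA damage repair or cell cycle control, was exposed to compounds; growth inhibition was measured relative to vehicle-treated controls.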
Assay [3] is described as follows: NCI Yeast Anticancer Drug Screen. Data for the sgs1 mgt1 strain (AID 161).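 Also: 0% = growth of cultures given vehicle only.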 To be noted: S. cerevisiae sgs1 mgt1 strain, at 50.0 µM, hits give high values. The procedure, abridged: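 Yeast cells carrying a defined DNA-repair defect were exposed to test compounds. Growth inhibition was measured relative to vehicle-treated controls.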
The nature of assay [4]: NCI Yeast Anticancer Drug Screen. Data for the cln2 rad14 strain (AID 165).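 Also: 0% = growth equal to vehicle treated cultures.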 To be noted: S. cerevisiae cln2 rad14 strain, at 50.0 µM, hits give high values. The procedure, abridged:
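Yeast carrying cln2 and rad14 alterations (cell cycle control and DNA damage repair) were exposed to compounds. Growth inhibition was measured against vehicle-treated controls.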

Assay [5] can be described thus: NCI Yeast Anticancer Drug Screen. Data for the bub3 strain (AID 167). The note with it: S. cerevisiae bub3 mutant strain, at 50.0 µM, hits give high values. The procedure, abridged: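 Mutant yeast screening strain plus compound; vehicle-treated cultures serve as the 0% inhibition reference.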
Assay [6] is described as follows: NCI Yeast Anticancer Drug Screen. Data for the mlh1 rad18 strain (AID 175). To be noted: S. cerevisiae mlh1 rad18 strain growth inhibition; at 50.0 µM; hits give high values. In a few lines: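 Growth inhibition of the yeast strain was measured after compound exposure and expressed relative to vehicle-treated controls. The strain carries defined defects in DNA damage repair.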

Experimental findings from PubChem BioAssay (NCI) are described below.

Compounds without any hit were thinned out: in the full panel of roughly 79,000, 15% have a hit. Unmarked numbers belong to inactive results. Calls of active or inactive are those of the source. Rule as the data show it: active = growth inhibition above about 70%; inactive = the rest.

As for `CCCO/N=[N+](\[O-])N(CC)CC`, the growth inhibition in assay [1] is -7.7%; in assay [2], -17.4%; in assay [3], 7.5%; in assay [4], 13.8%; in assay [5] it was -0.8%; in assay [6], -1.45%.

In the case of `CSc1nc(N)c(NS(=O)(=O)c2ccccc2)c(=O)[nH]1`, the growth inhibition in assay [1] is -10.6%; in assay [2] it was -18.1%; in assay [3] it was -17.6%; in assay [4], -2.9%; in assay [5], 6.95%; in assay [6] it was 6.05%.

As for `CC1C(=O)OC(C)(C)C1(C)C` (stereo not given), the growth inhibition in assay [1] was 22.4%; in assay [2], -16.3%; in assay [3], 4.75%; in assay [4] it was -41.6%; in assay [5], 0.2%; in assay [6], -10.4%.

In the case of `Cc1ccccc1CN`, the growth inhibition in assay [1] is 28.9%; in assay [2], 3.05%; in assay [3] it was -10.8%; in assay [4], 1.05%; in assay [5], 18.3%; in assay [6], 23.6%.

For the compound `CSc1ccc(NC(=O)Nc2cc(C)ccn2)cc1`, the growth inhibition in assay [1] is 5.8%; in assay [2] it was -11.1%; in assay [3] it was -45.7%; in assay [4] it was -37.8%; in assay [5], -61%; in assay [6], 10.6%.

For `CN(C)N=Nc1cccc(Cl)c1`, the growth inhibition in assay [1] was 25.9%; in assay [2], 0.6%; in assay [3], 10.3%; in assay [4], 16.2%; in assay [5], 8.8%; in assay [6], 14.2%.

With `CCCCC(CC)CNCC(CC)CCCC` (stereo not given), the growth inhibition in assay [1] is 33.8%; in assay [2], 45.5%; in assay [3], 14.8%; in assay [4], 40.6%; in assay [5], 5.5%; in assay [6], 26.1%.

Regarding `COc1ccc(Cl)[n+]([O-])n1`, the growth inhibition in assay [1] was -20.3%; in assay [2], -4.15%; in assay [3], -2%; in assay [4] it was 0.8%; in assay [5], -10.3%; in assay [6], -29.6%.

In the case of `CC(=O)OC[C@@]12CC[C@H]3C(C)(C)CCC[C@]3(C)[C@H]1C[C@@H](C1=CC(=O)O[C@H]1O)O2`, the growth inhibition in assay [1] was 86.6% (active); in assay [2], 91.8% (active); in assay [3] it was 91.5% (active); in assay [4] it was 91.5% (active); in assay [5] it was 89.4% (active); in assay [6] it was 90% (active).

As to `COc1ccc(C(O)C(C)C(O)(C(F)(F)F)C(F)(F)F)cc1` (stereo not given), the growth inhibition in assay [1] was 70.5% (active); in assay [2], 67.7%; in assay [3], 89.3% (active); in assay [4], 63.8%; in assay [5], 72.7% (active); in assay [6] it was 90% (active).

With `COC(=O)C1(C)CCCC2(C)C3CC(O)C(C(C)C)=CC3(O)CCC12` (stereo not given), the growth inhibition in assay [1] was 10.2%; in assay [2], -4.65%; in assay [3] it was 15.9%; in assay [4], -12.6%; in assay [5] it was -1%; in assay [6], 15.3%.

For the compound `CCOC(=O)c1ccc(N(CC(=O)O)S(=O)(=O)c2ccc(C)cc2)s1`, the growth inhibition was 17.5% in assay [1]; -1% in assay [2]; 2.5% in assay [3]; 16.6% in assay [4]; 0.85% in assay [5]; -8.8% in assay [6].

Turning to `O=C(/C=C/c1ccc(O)c(O)c1)OC1C[C@@](O)(C(=O)O)C[C@@H](O)[C@H]1OC(=O)/C=C/c1ccc(O)c(O)c1` (stereo not given in full), the growth inhibition was 17.8% in assay [1]; -14.1% in assay [2]; 21.1% in assay [3]; -2.95% in assay [4]; -6% in assay [5]; 25.9% in assay [6].

For the compound `CN1CCN(P(=O)(c2ccccc2)N2CCN(C)CC2)CC1`, the growth inhibition in assay [1] was 32.3%; in assay [2], 7.85%; in assay [3], 29.6%; in assay [4], 20.1%; in assay [5], -1.1%; in assay [6], 30.7%.

In the case of `CC1CC=C2CCCCC2(C)C1C` (stereo not given), the growth inhibition in assay [1] is 8.7%; in assay [2] it was 13.7%; in assay [3], 16.2%; in assay [4] it was -30.9%; in assay [5], -40.6%; in assay [6] it was 3.7%.

For `COc1ccc2nc(NCN3C(=O)c4ccccc4C3=O)sc2c1`, the growth inhibition in assay [1] was 5.05%; in assay [2] it was -4.05%; in assay [3] it was -19.1%; in assay [4] it was 26.9%; in assay [5] it was 9.9%; in assay [6], -5.5%.

Consider `CCC(=O)C(CC)c1ccccc1OC` (stereo not given), for which the growth inhibition in assay [1] was 8.75%; in assay [2] it was -8.35%; in assay [3] it was 4.65%; in assay [4], 16.5%; in assay [5], 5.45%; in assay [6], 15%.

Consider `C/C(CC(=O)Nc1cccc(Cl)c1C)=N\N=C(N)N`, for which the growth inhibition in assay [1] was -10.2%; in assay [2], -27.6%; in assay [3], -15.2%; in assay [4], 19.4%; in assay [5], -23%; in assay [6], -8.9%.

In the case of `Cc1cc(Cc2c(F)c(F)c(C(c3cc(C)no3)c3c(F)c(F)c(F)c(F)c3F)c(F)c2F)on1` (stereo not given), the growth inhibition was -7.55% in assay [1]; -37.9% in assay [2]; 5.8% in assay [3]; -58.8% in assay [4]; -26.1% in assay [5]; -8.3% in assay [6].

`COc1ccc(C2(O)c3ccccc3C(=O)c3ccc(OC)cc32)cc1` (stereo not given): the growth inhibition was -3.15% in assay [1]; -10.6% in assay [2]; 4.15% in assay [3]; 14.8% in assay [4]; -11.1% in assay [5]; -10.5% in assay [6].
